Experimental data: PubChem BioAssay

target: Torsin-1A-interacting protein 1 (Homo sapiens) (UniProt Q5JTV8); assay: LAP1 binders from COS7 cell lysate, primary screen, small-molecule microarray, 635/667 nm fluorescence (AID 1116); details: COS7-hLAP1 lysate binding, 635 nm fluorescence, higher = more signal
Sequence (Q5JTV8 whole entry, looked up): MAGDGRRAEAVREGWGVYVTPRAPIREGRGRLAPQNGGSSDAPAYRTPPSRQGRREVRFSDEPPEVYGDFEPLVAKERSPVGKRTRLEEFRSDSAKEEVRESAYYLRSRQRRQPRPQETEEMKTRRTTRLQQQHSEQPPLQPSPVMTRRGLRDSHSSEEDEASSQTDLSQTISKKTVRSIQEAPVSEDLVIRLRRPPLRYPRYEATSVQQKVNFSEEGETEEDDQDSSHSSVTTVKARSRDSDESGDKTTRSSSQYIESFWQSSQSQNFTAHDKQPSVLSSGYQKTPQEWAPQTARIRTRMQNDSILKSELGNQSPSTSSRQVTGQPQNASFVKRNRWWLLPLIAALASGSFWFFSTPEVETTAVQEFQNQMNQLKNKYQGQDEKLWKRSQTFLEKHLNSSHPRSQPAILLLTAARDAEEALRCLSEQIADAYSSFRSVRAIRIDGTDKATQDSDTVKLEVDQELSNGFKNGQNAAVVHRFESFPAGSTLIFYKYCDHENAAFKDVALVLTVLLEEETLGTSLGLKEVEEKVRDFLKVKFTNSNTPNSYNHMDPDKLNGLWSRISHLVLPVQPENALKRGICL

| Compound | composite z-score |
| --- | --- |
| C=CCC(OC(C)=O)[C@@H]1[C@@H](N(Cc2cc3ccccc3o2)C(=O)c2ccc(C)cc2)c2cc(OCCCO)ccc2N1C(=O)Cc1ccc2ccccc2c1 (stereo not given in full) | 0.102 |
| COC(=O)[C@H](Cc1ccccc1)N1CC(/C=C/C2CC2)=C[C@@H]1[C@@H](O)Cc1ccccc1 | 0.0412 |
| C=C1C2CC3C(=C4C(CO[C@@H]4[C@H]4CCCN4S(=O)(=O)c4ccccc4[N+](=O)[O-])C4C(=O)N(C)C(=O)C34)CC2C(=O)N1C (stereo not given in full) | 0.231 |
| [N-]=[N+]=Nc1ccccc1C[C@]1(C(=O)NCc2ccccc2)N=C(c2ccc(OCCCO)cc2)O[C@H]1c1ccccc1 | 1.39 |
| COc1ccccc1CN1C(=O)c2ccccc2[C@](Cc2ccccc2I)(C(=O)NC(C)C)[C@@H]1c1ccc(CO)cc1 | 0.855 |
| O=C1NC(=O)C2C1C=CC(C(O)c1ccc3c(c1)OCO3)N2Nc1ccccn1 (stereo not given) | 0.493 |
| [N-]=[N+]=NCc1ccccc1C[C@@]1(C(N)=O)N=C(c2ccc(OCCCO)cc2)O[C@@H]1c1ccccc1CN=[N+]=[N-] | 0.623 |
| COCCCNC(=O)[C@]1(Cc2ccccc2CN=[N+]=[N-])N=C(c2ccc(OCCCO)cc2)O[C@@H]1c1ccccc1 | 1 |
| COCCOC(=O)N1C(=O)[C@@]2(c3cc(C#CC4(O)CCCCCC4)ccc31)[C@H](C(=O)N1CCCCCCC1)[C@H]1C(=O)O[C@H](c3ccccc3)[C@H](c3ccccc3)N1[C@@H]2c1ccc(OCCO)cc1 | 4.12 |
| CN(C)CCCCNC(=O)[C@H]1C[C@H]2C(=O)N3CCC[C@H]3C(=O)N2[C@H]1c1ccc(O)cc1 | -0.206 |
